Shiga toxin inh – inhibitors of Shiga toxin in Vero cells; AID 2315; inhibition, % at 38.7 µM; Vero cells, Shiga toxin protein synthesis inhibition reporter; actives 9.2% (n = 290,000); in the data active means inhibition mostly above about 28%, no sharp cut-off; inactive means mostly below about 43%
Marburg entry inh – inhibitors of Marburg virus binding or cell entry. actives 1.8% (n = 300,000). Marburg virus pseudotyped entry inhibition, cell reporter. Potency, µM (series often up to 37.8 µM), most hits filed as inhibitors; calls by dose curve; tested in HEK293 cells
Cycloheximide cs – counter-screen for Shiga toxin inhibitors: cycloheximide protein synthesis inhibition; cell reporter, cycloheximide protein synthesis inhibition counterscreen; max response, %; actives 12% (n = 300,000); in the data active means max response mostly above about 13%, no sharp cut-off; inactive means mostly below about 14%; further: read at 38.3 µM for the half of the compounds with a filed dose
Lassa entry inh – blocks Lassa virus binding to or entry into cells; Lassa virus pseudotype entry inhibition, cell reporter; Potency, µM (highest dose often 37.9 µM), actives largely listed as inhibitors; actives 1.2% (n = 300,000); calls by dose curve; tested in HEK293 cells; further: nearly all actives have a fitted effect of over 50% in size
Of the large screens only hits and unclear results are named; the others gave an inactive call; ! = not active in a repeat. Hits are enriched below; roughly 12% of the tested compounds scored in any of these assays.

O=C(Nc1nccs1)c1cccnc1Cl	none (no result: Marburg entry inh, Lassa entry inh)
O=C(CNC(=O)c1ccc(Cl)c([N+](=O)[O-])c1)OC1CCCCC1=O (centres undefined)	none (no result: Shiga toxin inh, Cycloheximide cs)
CCN1CCN(C(=O)c2cc3cc4cc(OC)ccc4nc3s2)CC1	Shiga toxin inh 25, Marburg entry inh inconclusive, Cycloheximide cs 12
O=C(Nc1ccc(N2CCCCC2)c(S(=O)(=O)Nc2ccccc2Cl)c1)c1cccnc1	Marburg entry inh inconclusive (no result: Shiga toxin inh, Cycloheximide cs)
COc1ccc(OC)c(C2=Nn3c(nnc3-c3ccccc3O)SC2)c1	none (no result: Marburg entry inh, Lassa entry inh)
c1ccc(Oc2ccc(-n3cnnn3)cc2)cc1	none
CCn1nnc2cc(C(=O)NCCc3ccccc3F)ccc21	Shiga toxin inh 58, Marburg entry inh 6.3µM, Lassa entry inh 1.1µM
C=CCc1c(C)nc2c(OC)cccc2c1Cl	Cycloheximide cs 13.6
COc1ccc(/C=C2/C(=O)N(c3ccccc3)N=C2C)cc1	none (no result: Shiga toxin inh, Cycloheximide cs)
COc1ccc(Oc2cc(F)nc(N)n2)cc1	none
Cc1cccc(NC(=O)CN(CC2CCCO2)C(=O)c2ccc(S(C)(=O)=O)cc2)c1C (centres undefined)	none (no result: Shiga toxin inh, Cycloheximide cs)
O=C(O)CCCc1ccc(N(CCCl)CCCl)cc1	Marburg entry inh 3.2µM!
Cc1ccc(N(CN2CCCC2=O)C(=O)c2ccc(C)c(C)c2)cc1	Cycloheximide cs 16.5
COc1ccc(-c2cc(C(F)(F)F)c3c(N)c(C(=O)NCCSC)sc3n2)cc1	none
CCC(CC)C(=O)Nc1cccc(/C(C)=N/NC(=O)c2c(Br)cnn2C)c1	none
O=C(CSc1n[nH]c(=O)n1C1CC1)Nc1cc(Cl)ccc1Oc1ccccc1	Marburg entry inh 8.2µM, Lassa entry inh inconclusive
CNc1ccccc(-c2ccc3cc4c(cc3n2)OCO4)c1=O	Shiga toxin inh 58.8, Cycloheximide cs 65.6, Lassa entry inh inconclusive
COCC(C)n1c(C)cc(C(=O)CSc2ccc(NC(C)=O)cc2)c1C (centres undefined)	Shiga toxin inh 52, Cycloheximide cs 26, Lassa entry inh inconclusive
O=C(Nc1cc(Br)ccc1O)c1cc(-c2ccco2)on1	Shiga toxin inh 59.3
NC(=S)Nc1nccc(-c2cccs2)n1	Shiga toxin inh 61, Cycloheximide cs 41
NC(=O)c1ccsc1NC(=O)COC(=O)c1cc(=O)[nH]c2ccccc12	none (no result: Shiga toxin inh, Cycloheximide cs)
Cc1ccc(C)c(N2CCN(C(=O)c3cc4sccc4n3C)CC2)c1	Marburg entry inh 18µM, Lassa entry inh inconclusive
Cc1ccc(NC(=O)CSc2nnc(-c3cc4occc4n3C)n2-c2ccccc2C)c(Cl)c1	none (no result: Shiga toxin inh, Marburg entry inh, Cycloheximide cs)
C/C(=C/C(=O)Nc1cccc(F)c1)N1CCCC1	none
CN(C)C(=O)c1cc(C(=O)c2ccc(F)cc2F)c[nH]1	Shiga toxin inh 102, Cycloheximide cs 16
Fc1ccccc1COc1ccc(-c2nnn(Cc3ccccc3F)n2)cc1	none (no result: Marburg entry inh, Lassa entry inh)
O=C(Cc1c[nH]c2ccccc12)Nc1nnc(C2CC2)s1	Marburg entry inh inconclusive, Lassa entry inh 3.5µM
Cc1cccc(NC(=O)CSc2nc3nc(C)cc(C)n3n2)c1	none
CCCC(=O)Nc1ccc2nn(-c3ccc(OC)cc3)nc2c1	Marburg entry inh inconclusive, Cycloheximide cs 41, Lassa entry inh inconclusive (no result: Shiga toxin inh)
O=C(Cn1c(=O)oc2cc(S(=O)(=O)NCc3ccccc3)ccc21)NCc1ccccc1Cl	none (no result: Shiga toxin inh, Marburg entry inh, Cycloheximide cs)
COC(=O)[C@H](Cc1ccccc1)NC(=O)c1ccc2ccccc2n1	Shiga toxin inh 40.6
O=C(COc1ccccc1Br)Nc1ccc2c(c1)OCCCO2	Shiga toxin inh 65.6, Cycloheximide cs 46.7, Lassa entry inh inconclusive
CCOc1ccc(CCNC(=O)c2cnc3c(-c4ccc(F)cc4)c(C)nn3c2C)cc1OCC	none (no result: Shiga toxin inh, Marburg entry inh, Cycloheximide cs)
CCCNC(=O)c1csc(Nc2cccc3ccccc23)n1	none (no result: Shiga toxin inh, Marburg entry inh, Lassa entry inh)
CCN=c1scc(-c2ccc(F)cc2)n1/N=C/c1ccccn1	Shiga toxin inh 82.1, Marburg entry inh inconclusive, Cycloheximide cs 47.9, Lassa entry inh inconclusive
Cc1nnc(NC(=O)CSc2nc3ccccc3o2)s1	none
Cc1cccc(N=Nc2c(N)n[nH]c2-c2ccc(Cl)cc2)c1	Marburg entry inh inconclusive
CCOC(=O)c1ccc(NC(=S)NCCCN2CCCC2=O)cc1	none
O=C(/C=C/c1ccccc1)Nc1cccnc1	Shiga toxin inh 33, Cycloheximide cs 28 (no result: Marburg entry inh, Lassa entry inh)
COc1ccc2cc(C3CC(c4cccs4)=NN3S(C)(=O)=O)c(Cl)nc2c1 (centres undefined)	Marburg entry inh inconclusive, Cycloheximide cs 24
Cc1ccc(NC(=O)NCc2ccccn2)cc1	Shiga toxin inh 75, Marburg entry inh inconclusive, Cycloheximide cs 35
O=C(c1ccc([N+](=O)[O-])cc1)n1nc(-c2ccccc2)nc1NCc1ccc(F)cc1	Shiga toxin inh 36.6, Cycloheximide cs 16.9
Oc1ccc(-c2csc(Nc3ccccn3)n2)cc1O	Shiga toxin inh 100.5, Cycloheximide cs 42.9 (no result: Marburg entry inh, Lassa entry inh)
Cc1nn(C)c(=O)n1-c1ccc(Oc2ccccc2)cc1	Cycloheximide cs 11
CC(C)(C)C(=O)O/N=C(\N)COc1cccc(Cl)c1	Shiga toxin inh 99, Cycloheximide cs 44
COc1ccc(OCCOCCN2CCN(C)CC2)cc1	none (no result: Marburg entry inh, Lassa entry inh)
N#Cc1cccc(CN2CCC(=O)N([C@H](CO)Cc3ccccc3)CC2)c1	none (no result: Marburg entry inh, Lassa entry inh)
O=C(NCCS(=O)(=O)N1CCCCCC1)c1ccccc1	Marburg entry inh inconclusive (no result: Shiga toxin inh, Cycloheximide cs)
Nc1ccc2nc(COc3ccccc3)[nH]c2c1	Cycloheximide cs 9.9 (no result: Marburg entry inh, Lassa entry inh)
CCOC(=O)C(C)NC(=O)c1c2c(nc3ccccc13)C(=O)N(C1CCCCC1)C2 (centres undefined)	none (no result: Shiga toxin inh, Marburg entry inh, Cycloheximide cs)
CC(=O)N1CCN(c2ccc(NC(=O)c3ccc(N4CCCC4)c([N+](=O)[O-])c3)cc2Cl)CC1	Marburg entry inh inconclusive, Lassa entry inh inconclusive
COC(=O)c1cc(Nc2cc(C)c3ccc(O)cc3n2)cc(C(=O)OC)c1	Lassa entry inh inconclusive
CC(=O)c1ccc(NC(=S)Nc2ccc(Br)c(Cl)c2)cc1	none
Cc1cccc(C(=O)Nc2sc(C)c(-c3ccccc3)c2C#N)c1	Shiga toxin inh 59.0, Marburg entry inh inconclusive, Cycloheximide cs 40.7, Lassa entry inh inconclusive
Cc1ncoc1C(=O)Nc1cccc(Cl)c1	Shiga toxin inh 100, Cycloheximide cs 63, Lassa entry inh inconclusive
Cc1c(C)n(CCN(C)C)c2ncnc(NCc3ccccc3)c12	none
CCC(C)NC(=O)CN1c2cccc3cccc(c23)S1(=O)=O (centres undefined)	none (no result: Marburg entry inh, Lassa entry inh)
N/C(Cc1ccc([N+](=O)[O-])cc1)=N\OC(=O)c1ccc([N+](=O)[O-])cc1	none
COc1ccc(-c2csc(-c3cccs3)n2)c(OC)c1	Shiga toxin inh 70, Marburg entry inh inconclusive, Cycloheximide cs 34, Lassa entry inh inconclusive
Cc1cc(C(=O)CN2C(=O)c3ccccc3S2(=O)=O)c(C)n1C(C)C	Marburg entry inh 0.5µM, Lassa entry inh 2µM (no result: Shiga toxin inh, Cycloheximide cs)
O=C(CC(Nc1cccc(Cl)c1Cl)C(=O)OCC(=O)c1cccs1)c1ccccc1 (centres undefined)	Marburg entry inh inconclusive
O=C(NCCCn1ccnc1)c1cc(-c2cccc(O)c2)on1	Shiga toxin inh 74, Cycloheximide cs 31 (no result: Marburg entry inh, Lassa entry inh)
CCOC(=O)c1ccccc1NC(=O)c1cc2c(=O)oc3ccc(C)cc3c2s1	none (no result: Shiga toxin inh, Cycloheximide cs)

Screening data deposited in PubChem by National Center for Advancing Translational Sciences (NCATS).
